Measured values from PubChem BioAssay (EPA / NIEHS).
Inconclusive results are not listed. Calls of active or inactive are those of the source. How the source made its calls, unless noted: active means hit-call score of the fitted dose curve at least 0.9, where 1 is the maximum; inactive means score below 0.9.

What was measured:
[1] = target: Steroid hormone receptor ERR1 (Homo sapiens) (UniProt P11474); assay: ATG_ERRa_TRANS: Attagene TRANS-FACTORIAL HepG2 Assay for human Estrogen-Related Receptor alpha (ERRa) (AID 2282971; active means hit-call score of the fitted dose curve at least 0.9, where 1 is the maximum); conditions: HepG2 Attagene TRANS reporter, ERRa transactivation
Method in brief: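 HepG2 cells transiently transfected with GAL4-UAS reporter units and chimeric NR-Gal4 constructs; after 24 hour compound incubation, reporter mRNA quantified by RT-PCR, fluorescent labelling and capillary electrophoresis, gain of signal versus DMSO.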

[2] = target: X-box-binding protein 1 (Homo sapiens) (UniProt P17861); assay: ATG_Xbp1_CIS: Attagene CIS-FACTORIAL HepG2 Assay for human X-box Binding Protein 1 (XBP1) (AID 2282972); conditions: HepG2 XBP1 cis-element reporter, Attagene multiplex; actives raise or lower the signal
Method in brief: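 After a 24-hour chemical exposure of HepG2 cells carrying cis-regulated reporters, reporter mRNA levels are assessed. Quantification uses RT-PCR, 6-FAM labelling and capillary electrophoresis. Gain- or loss-of-signal is fitted against DMSO.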

[3] = ATG_M_19_TRANS: Attagene TRANS-FACTORIAL HepG2 Assay for M19 Transcription Factor (Internal Marker) (AID 2282974; active means hit-call score of the fitted dose curve at least 0.9, where 1 is the maximum); conditions: HepG2 Attagene TRANS-FACTORIAL M19 internal marker reporter
Method in brief: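 24 h chemical exposure of transiently transfected HepG2 (MRTU library). RNA → oligo(dT) RT → PCR → 6-FAM labelling → HpaI cut → CE fluorescence. Positive-direction fit vs DMSO baseline; background internal-marker readout.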

[4] = target: Estrogen-related receptor gamma (Homo sapiens) (UniProt P62508); assay: ATG_ERRg_TRANS: Attagene TRANS-FACTORIAL HepG2 Assay for human Estrogen-Related Receptor gamma (ERRg) (AID 2282977; active means hit-call score of the fitted dose curve at least 0.9, where 1 is the maximum;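 further: hits increase reporter signal over DMSO so potencies reflect activators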); conditions: HepG2 Attagene TRANS reporter, ERRg transactivation
Method in brief: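 HepG2 cells transiently transfected with multiplexed GAL4-UAS reporter units and chimeric NR-Gal4 constructs were exposed to test chemicals for 24 h. Reporter mRNA was measured by RT-PCR, 6-FAM primer extension, HpaI digestion and capillary electrophoresis; gain-of-signal versus DMSO.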

[5] = target: Oxysterols receptor LXR-alpha (Homo sapiens) (UniProt Q13133); assay: ATG_LXRa_TRANS: Attagene TRANS-FACTORIAL HepG2 Assay for human Liver X Receptor alpha (LXRa) (AID 2282980; active means hit-call score of the fitted dose curve at least 0.9, where 1 is the maximum); conditions: HepG2 Attagene TRANS reporter, LXRa transactivation
Method in brief: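 HepG2 cells transiently transfected with GAL4-UAS reporter units for chimeric NR-Gal4 proteins, exposed to chemicals for 24 h. Reporter mRNA quantified by RT-PCR and capillary electrophoresis; gain of signal fitted relative to DMSO.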

[6] = target: Oxysterols receptor LXR-beta (Homo sapiens) (UniProt P55055); assay: ATG_LXRb_TRANS: Attagene TRANS-FACTORIAL HepG2 Assay for human Liver X Receptor beta (LXRb) (AID 2282981; active means hit-call score of the fitted dose curve at least 0.9, where 1 is the maximum); conditions: HepG2 Attagene TRANS GAL4-LXRb reporter, mRNA
Method in brief: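 Gain-of-signal mRNA reporter endpoint, DMSO as negative control. Transiently transfected HepG2 cells carrying the NR-Gal4 chimera and GAL4-UAS reporter units were treated 24 h; transcripts quantified by RT-PCR and capillary electrophoresis fluorescence.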

[7] = target: Hepatocyte nuclear factor 4-alpha (Homo sapiens) (UniProt P41235); assay: ATG_HNF4a_TRANS: Attagene TRANS-FACTORIAL HepG2 Assay for human Hepatocyte Nuclear Factor 4 alpha (HNF4a) (AID 2282982; active means hit-call score of the fitted dose curve at least 0.9, where 1 is the maximum); conditions: HepG2 HNF4a transactivation reporter, mRNA readout
Method in brief: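 Gain-of-signal mRNA induction, relative to DMSO vehicle, was read after 24 h compound treatment of HepG2 cells bearing transfected GAL4-UAS reporters. Detection used RT-PCR, 6-FAM primer extension and capillary electrophoresis.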

[8] = ATG_M_06_TRANS: Attagene TRANS-FACTORIAL HepG2 Assay for M06 Transcription Factor (Internal Marker) (AID 2282983; active means hit-call score of the fitted dose curve at least 0.9, where 1 is the maximum); conditions: HepG2 Attagene TRANS M06 internal marker reporter
Method in brief: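 HepG2 cells transiently transfected with GAL4-UAS multiple reporter units, dosed 24 h. Reporter RNA reverse-transcribed, PCR-amplified, 6-FAM-labeled, HpaI-digested and quantified by capillary electrophoresis; this internal-marker signal fitted upward relative to DMSO.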

[9] = ATG_M_32_TRANS: Attagene TRANS-FACTORIAL HepG2 Assay for M32 Transcription Factor (Internal Marker) (AID 2282984; active means hit-call score of the fitted dose curve at least 0.9, where 1 is the maximum); conditions: HepG2 Attagene TRANS M32 internal marker reporter
Method in brief: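 Capillary electrophoresis of 6-FAM-labelled reporter fragments gives the signal; data fitted for gain over DMSO negative control. Source: HepG2 cells bearing transient multiple reporter transcription units, 24 h exposure.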

[10] = target: Transcriptional activator Myb (Homo sapiens) (UniProt P10242); assay: ATG_Myb_CIS: Attagene CIS-FACTORIAL HepG2 Assay for human Myeloblastosis (Myb) Proto-Oncogene Transcription Factor (AID 2282986); conditions: HepG2 Attagene CIS-FACTORIAL Myb reporter transcription; actives raise or lower the signal
Method in brief: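 HepG2, transient MRTU transfection (cis-element promoters, endogenous TF activity), 24 h compound exposure. Readout: reporter mRNA via RT-PCR, 6-FAM labeling, HpaI digest, capillary electrophoresis. Gain/loss fit vs DMSO.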

[11] = target: Nuclear respiratory factor 1 (Homo sapiens) (UniProt Q16656); assay: ATG_NRF1_CIS: Attagene CIS-FACTORIAL HepG2 Assay for human Nuclear Respiratory Factor 1 (NRF1) Orphan Gene (AID 2282987); conditions: HepG2 NRF1 cis-element reporter, Attagene multiplex; actives raise or lower the signal
Method in brief: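 Endogenous NRF1-driven reporter transcription measured in transiently transfected human HepG2 liver cells. Readout: reporter mRNA by RT-PCR and capillary electrophoresis with fluorescence detection, 24 h post-dosing. Gain or loss of signal fitted relative to DMSO baseline.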

[12] = ATG_NFI_CIS: Attagene CIS-FACTORIAL HepG2 Assay for human Nuclear Factor I (NFI) (AID 2282989); conditions: HepG2 cis-regulatory reporter, NFI response element transcription; actives raise or lower the signal
Method in brief: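 Endogenous TF activity in HepG2 cells transiently transfected with cis-element-driven multiplexed reporter units, read 24 h after dosing. Reporter mRNA quantified by RT-PCR, 6-FAM labelling, HpaI digestion and capillary electrophoresis; bidirectional fit versus DMSO.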

[13] = target: Myc proto-oncogene protein (Homo sapiens) (UniProt P01106); assay: ATG_Myc_CIS: Attagene CIS-FACTORIAL HepG2 Assay for human Myelocytomatosis (Myc) Proto-Oncogene Transcription Factor (AID 2282990); conditions: HepG2, Attagene cis-reporter transcription factor activity; actives raise or lower the signal
Method in brief: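 Transiently transfected HepG2 cells bearing cis-promoter reporter units for endogenous transcription factors; 24 h exposure. Reporter mRNA measured by RT-PCR, 6-FAM primer extension, HpaI cut and capillary electrophoresis; bidirectional fit relative to DMSO.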

[14] = ATG_NF_kB_CIS: Attagene CIS-FACTORIAL HepG2 Assay for human Nuclear Factor Kappa B (NF-kB) (AID 2282991); conditions: HepG2 Attagene cis-factorial NF-kB reporter mRNA; actives raise or lower the signal
Method in brief: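 Read-out: reporter transcript levels quantified by RT-PCR plus capillary electrophoresis of 6-FAM-labelled, HpaI-cut fragments. Transfected HepG2 cells, 24 h compound exposure, endogenous NF-kB-driven cis element; gain or loss scored versus DMSO.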

[15] = ATG_NRF2_ARE_CIS: Attagene CIS-FACTORIAL HepG2 Assay for human Nuclear Factor Erythroid 2 Related Factor 2 (NFR2) response to Antioxidant Response Elements (ARE) (AID 2282992); conditions: HepG2 Attagene ARE/NRF2 reporter, transcription factor activity; actives raise or lower the signal
Method in brief: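 Cis-factorial assay: transfected HepG2 reporter library, 24 h dosing, mRNA readout via RT-PCR/CE; DMSO-referenced bidirectional analysis.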

[16] = ATG_GAL4_TRANS: Attagene TRANS-FACTORIAL HepG2 Assay for GAL4 (Internal Marker) (AID 2282976; active means hit-call score of the fitted dose curve at least 0.9, where 1 is the maximum); conditions: HepG2 Attagene TRANS GAL4 internal marker reporter
Method in brief: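 Background-control readout: GAL4-UAS reporter transcript in transiently transfected HepG2 cells after 24 h compound exposure. Measured by RT-PCR, 6-FAM primer extension, HpaI digest and capillary electrophoresis; gain-of-signal fit versus DMSO.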

[17] = target: Glucocorticoid receptor (Homo sapiens) (UniProt P04150); assay: ATG_GR_TRANS: Attagene TRANS-FACTORIAL HepG2 Assay for human Glucocorticoid Receptor (GR) (AID 2282978; active means hit-call score of the fitted dose curve at least 0.9, where 1 is the maximum;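 further: activators score as hits since higher reporter transcript over DMSO is fitted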); conditions: HepG2 Attagene TRANS GR reporter, mRNA transcription
Method in brief: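 Transient MRTU transfection of HepG2 (GAL4-UAS reporters, exogenous NR-GAL4 chimeras), 24 h dosing. Readout: reporter transcript via RT-PCR + capillary electrophoresis fluorescence. Positive direction vs DMSO baseline.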

[18] = target: Nuclear receptor subfamily 4 group A member 2 (Homo sapiens) (UniProt P43354); assay: ATG_NURR1_TRANS: Attagene TRANS-FACTORIAL HepG2 Assay for human Nuclear Receptor Related Protein 1 (NURR1) (AID 2282985; active means hit-call score of the fitted dose curve at least 0.9, where 1 is the maximum); conditions: HepG2 Attagene TRANS reporter, mRNA readout
Method in brief: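 HepG2 / transient MRTU transfection / 24 h compound exposure / RT-PCR + CE fluorescence of reporter mRNA / gain-of-signal vs DMSO.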

Measured: AC50

Chain of Transcriptional activator Myb (Homo sapiens) (P10242 whole entry, looked up): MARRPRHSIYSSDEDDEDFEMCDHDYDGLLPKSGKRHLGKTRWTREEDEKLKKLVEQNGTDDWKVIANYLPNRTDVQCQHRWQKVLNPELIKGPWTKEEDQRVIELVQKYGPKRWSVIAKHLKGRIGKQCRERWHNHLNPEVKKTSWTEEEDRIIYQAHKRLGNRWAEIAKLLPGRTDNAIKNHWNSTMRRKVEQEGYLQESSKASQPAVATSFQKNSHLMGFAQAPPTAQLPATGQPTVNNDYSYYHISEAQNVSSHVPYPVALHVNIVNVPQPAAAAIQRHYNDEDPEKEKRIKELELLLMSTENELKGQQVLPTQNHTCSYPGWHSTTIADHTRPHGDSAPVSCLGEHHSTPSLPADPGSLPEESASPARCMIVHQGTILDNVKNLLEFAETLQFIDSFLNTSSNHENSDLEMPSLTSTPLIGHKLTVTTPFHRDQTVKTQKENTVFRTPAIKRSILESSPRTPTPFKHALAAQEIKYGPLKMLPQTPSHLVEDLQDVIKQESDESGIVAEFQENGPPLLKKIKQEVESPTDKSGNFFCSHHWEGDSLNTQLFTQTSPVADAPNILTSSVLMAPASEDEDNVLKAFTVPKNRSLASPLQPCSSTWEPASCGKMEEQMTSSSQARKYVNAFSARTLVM
Chain of X-box-binding protein 1 (Homo sapiens) (P17861 whole entry, looked up): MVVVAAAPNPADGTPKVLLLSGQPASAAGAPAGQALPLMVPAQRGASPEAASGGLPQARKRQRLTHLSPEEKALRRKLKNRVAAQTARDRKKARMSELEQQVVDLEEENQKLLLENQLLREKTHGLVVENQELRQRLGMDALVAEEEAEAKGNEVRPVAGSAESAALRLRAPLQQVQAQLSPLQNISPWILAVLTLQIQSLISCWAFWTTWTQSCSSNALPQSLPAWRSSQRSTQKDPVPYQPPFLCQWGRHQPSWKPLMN
Chain of Nuclear respiratory factor 1 (Homo sapiens) (Q16656 whole entry, looked up): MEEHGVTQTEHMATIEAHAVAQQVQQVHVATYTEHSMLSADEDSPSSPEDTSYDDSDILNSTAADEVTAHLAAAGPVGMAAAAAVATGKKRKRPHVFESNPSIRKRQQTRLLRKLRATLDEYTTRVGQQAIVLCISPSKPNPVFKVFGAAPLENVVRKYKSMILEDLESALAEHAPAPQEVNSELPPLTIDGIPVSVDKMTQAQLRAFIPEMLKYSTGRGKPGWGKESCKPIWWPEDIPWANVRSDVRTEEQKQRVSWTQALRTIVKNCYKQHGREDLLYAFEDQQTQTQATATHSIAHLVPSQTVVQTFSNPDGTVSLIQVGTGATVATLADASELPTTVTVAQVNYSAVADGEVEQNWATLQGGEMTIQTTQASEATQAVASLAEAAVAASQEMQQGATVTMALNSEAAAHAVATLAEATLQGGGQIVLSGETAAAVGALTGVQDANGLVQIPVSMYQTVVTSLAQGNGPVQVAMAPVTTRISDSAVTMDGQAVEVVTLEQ
Chain of Myc proto-oncogene protein (Homo sapiens) (P01106 whole entry, looked up): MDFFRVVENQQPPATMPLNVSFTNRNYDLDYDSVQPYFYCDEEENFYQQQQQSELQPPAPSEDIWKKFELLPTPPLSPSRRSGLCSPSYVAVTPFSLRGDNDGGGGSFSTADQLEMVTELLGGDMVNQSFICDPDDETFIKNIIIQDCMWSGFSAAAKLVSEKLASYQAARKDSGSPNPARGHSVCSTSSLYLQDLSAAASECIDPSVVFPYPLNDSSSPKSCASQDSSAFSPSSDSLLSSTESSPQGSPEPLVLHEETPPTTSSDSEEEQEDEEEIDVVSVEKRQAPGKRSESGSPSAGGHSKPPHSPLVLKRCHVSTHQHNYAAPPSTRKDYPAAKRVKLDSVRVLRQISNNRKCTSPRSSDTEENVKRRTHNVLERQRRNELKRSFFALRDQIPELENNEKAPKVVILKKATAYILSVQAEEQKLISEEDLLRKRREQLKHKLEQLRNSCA
Chain of Estrogen-related receptor gamma (Homo sapiens) (P62508 whole entry, looked up, the tested form may be a part): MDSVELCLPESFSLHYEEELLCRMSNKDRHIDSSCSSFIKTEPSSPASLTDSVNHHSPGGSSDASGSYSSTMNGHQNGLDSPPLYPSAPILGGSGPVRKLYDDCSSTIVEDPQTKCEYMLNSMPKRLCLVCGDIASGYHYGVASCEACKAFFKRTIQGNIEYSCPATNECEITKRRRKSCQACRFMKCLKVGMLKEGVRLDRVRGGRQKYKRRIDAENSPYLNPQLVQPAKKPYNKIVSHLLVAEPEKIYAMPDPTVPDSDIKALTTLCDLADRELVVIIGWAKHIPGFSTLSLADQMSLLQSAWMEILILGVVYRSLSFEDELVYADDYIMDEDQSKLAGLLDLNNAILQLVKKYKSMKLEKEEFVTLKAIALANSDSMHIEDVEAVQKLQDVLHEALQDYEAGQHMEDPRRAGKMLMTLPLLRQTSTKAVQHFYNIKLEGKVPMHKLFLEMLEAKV
Chain of Steroid hormone receptor ERR1 (Homo sapiens) (P11474 whole entry, looked up, the tested form may be a part): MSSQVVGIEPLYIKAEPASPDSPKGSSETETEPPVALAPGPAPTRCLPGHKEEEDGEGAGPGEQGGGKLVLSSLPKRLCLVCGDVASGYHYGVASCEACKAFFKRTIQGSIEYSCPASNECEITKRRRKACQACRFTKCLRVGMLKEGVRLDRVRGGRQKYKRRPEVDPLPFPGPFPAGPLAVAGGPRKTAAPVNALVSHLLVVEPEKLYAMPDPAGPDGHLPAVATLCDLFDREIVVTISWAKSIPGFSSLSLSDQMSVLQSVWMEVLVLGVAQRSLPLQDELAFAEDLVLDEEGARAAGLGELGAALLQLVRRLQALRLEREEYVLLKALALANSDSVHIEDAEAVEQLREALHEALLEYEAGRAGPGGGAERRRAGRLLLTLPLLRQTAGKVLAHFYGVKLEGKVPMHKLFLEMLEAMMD
Chain of Hepatocyte nuclear factor 4-alpha (Homo sapiens) (P41235 whole entry, looked up, the tested form may be a part): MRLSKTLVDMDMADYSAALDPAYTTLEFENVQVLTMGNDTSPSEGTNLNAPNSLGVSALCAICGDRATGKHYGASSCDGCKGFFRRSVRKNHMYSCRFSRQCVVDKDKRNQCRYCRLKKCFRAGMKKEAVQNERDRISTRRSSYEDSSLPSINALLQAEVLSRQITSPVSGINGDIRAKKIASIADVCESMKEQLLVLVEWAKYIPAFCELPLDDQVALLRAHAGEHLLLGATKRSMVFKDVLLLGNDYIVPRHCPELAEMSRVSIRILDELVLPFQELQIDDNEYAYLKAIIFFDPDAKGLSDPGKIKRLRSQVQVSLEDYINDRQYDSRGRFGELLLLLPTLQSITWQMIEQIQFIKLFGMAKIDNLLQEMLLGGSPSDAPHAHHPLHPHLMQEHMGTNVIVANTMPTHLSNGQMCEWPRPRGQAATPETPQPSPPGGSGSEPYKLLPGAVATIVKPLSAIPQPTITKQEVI
Chain of Glucocorticoid receptor (Homo sapiens) (P04150 whole entry, looked up, the tested form may be a part): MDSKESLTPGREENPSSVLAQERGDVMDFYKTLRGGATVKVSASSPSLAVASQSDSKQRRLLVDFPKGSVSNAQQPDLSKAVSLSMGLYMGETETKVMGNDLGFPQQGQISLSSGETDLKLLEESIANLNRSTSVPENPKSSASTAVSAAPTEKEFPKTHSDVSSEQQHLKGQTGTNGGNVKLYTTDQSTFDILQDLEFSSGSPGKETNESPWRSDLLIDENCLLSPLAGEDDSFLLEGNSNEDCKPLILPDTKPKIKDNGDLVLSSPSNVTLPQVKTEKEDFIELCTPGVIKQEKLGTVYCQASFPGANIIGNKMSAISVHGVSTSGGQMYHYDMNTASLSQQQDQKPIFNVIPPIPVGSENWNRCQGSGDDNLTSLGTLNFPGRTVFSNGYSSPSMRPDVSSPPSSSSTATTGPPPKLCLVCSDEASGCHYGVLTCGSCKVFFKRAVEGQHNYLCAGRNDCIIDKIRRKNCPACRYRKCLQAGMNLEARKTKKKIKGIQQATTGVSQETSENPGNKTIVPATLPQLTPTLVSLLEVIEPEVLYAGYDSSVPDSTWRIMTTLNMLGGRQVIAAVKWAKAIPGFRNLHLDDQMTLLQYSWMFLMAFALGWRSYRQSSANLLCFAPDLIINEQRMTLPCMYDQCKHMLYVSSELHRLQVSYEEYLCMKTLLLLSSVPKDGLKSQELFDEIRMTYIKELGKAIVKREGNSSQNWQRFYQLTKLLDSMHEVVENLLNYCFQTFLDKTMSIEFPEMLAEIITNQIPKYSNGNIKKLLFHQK
Chain of Nuclear receptor subfamily 4 group A member 2 (Homo sapiens) (P43354 whole entry, looked up): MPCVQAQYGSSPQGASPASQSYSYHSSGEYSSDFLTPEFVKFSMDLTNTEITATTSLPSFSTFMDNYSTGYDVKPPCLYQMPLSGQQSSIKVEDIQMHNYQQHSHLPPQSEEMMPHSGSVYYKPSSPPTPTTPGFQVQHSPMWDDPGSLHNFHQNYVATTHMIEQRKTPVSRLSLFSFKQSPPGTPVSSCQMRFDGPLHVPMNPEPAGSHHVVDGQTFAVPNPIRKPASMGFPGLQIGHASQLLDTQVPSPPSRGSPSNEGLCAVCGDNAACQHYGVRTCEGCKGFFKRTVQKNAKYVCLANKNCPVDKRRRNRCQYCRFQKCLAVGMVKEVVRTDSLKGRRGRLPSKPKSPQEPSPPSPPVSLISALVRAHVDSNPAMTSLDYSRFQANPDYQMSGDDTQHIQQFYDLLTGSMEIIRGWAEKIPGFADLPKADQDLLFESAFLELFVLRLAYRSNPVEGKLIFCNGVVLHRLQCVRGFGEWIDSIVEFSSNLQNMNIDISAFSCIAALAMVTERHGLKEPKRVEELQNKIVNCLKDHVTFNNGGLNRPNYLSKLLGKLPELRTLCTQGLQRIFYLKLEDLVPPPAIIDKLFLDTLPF

Cl[C@H]1OCCO[C@@H]1Cl
not listed: [16] | [17] | [18]
inactive: all other assays above

O=c1nc(O)n(Cl)c(=O)n1Cl
not listed: [5] | [6] | [9] | [14] | [17] | [18]
inactive: all other assays above

CC(c1ccccc1)(c1ccc(O)cc1)c1ccc(O)cc1
active: [2] 15 µM | [18] 18.2 µM
not listed: [5] | [6] | [7] | [14] | [15] | [16]
inactive: all other assays above

CC(C)=CC1C(C(=O)OCc2cccc(Oc3ccccc3)c2)C1(C)C (stereo not drawn)
not listed: [6] | [7] | [8] | [14] | [17] | [18]
inactive: all other assays above

CCCCOC(=O)COC(=O)c1ccccc1C(=O)OCCCC
not listed: [4] | [5] | [6] | [8] | [12] | [14]
inactive: all other assays above
